# Experimental data: PubChem BioAssay
# Calls of active or inactive are those of the source.
# Tests used:
# Albumin (Bos taurus) = Albumin (Bos taurus) (UniProt P02769); experiment: bovine serum albumin binders on microarray, profiling panel, artefact control for SMM control protein annotation, biochemical, small-molecule microarray, Alexa647 label, 635/667 nm fluorescence (AID 1118); conditions: BSA-A647 binding, fluorescence 635 nm, higher = more signal;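 further: score merges 667 nm emission intensity and signal-to-noise per printed compound spot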
# [1] = small-molecule microarray binders of probe aXIP, primary screen, biochemical, NeuroSMM set, 635/667 nm fluorescence (AID 1119); conditions: higher = more signal, called active from +8 up or from −8 down;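 further: probe is the protein aXip251-270 applied at 1 µg/mL to compound-printed slides; binding of probe to printed compounds measured as 667 nm fluorescence plus signal to noise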
# [2] = small-molecule binders of probe aNOTCH3, primary screen, biochemical, small-molecule microarray, 635/667 nm fluorescence (AID 1120); conditions: higher = more signal;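 further: probe is a biotin-tagged antibody raised against NOTCH3 rather than NOTCH3 protein; score merges spot fluorescence near 667 nm with spot signal to noise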
# [3] = small-molecule binders of probe aNOTCH2, primary screen, biochemical, small-molecule microarray, 635/667 nm fluorescence (AID 1121); conditions: higher = more signal;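 further: score merges feature fluorescence read at 667 nm with its signal to noise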
# [4] = target: Carbonic anhydrase 2 (Homo sapiens) (UniProt P00918); experiment: CAII small-molecule binders, profiling panel, biochemical, small-molecule microarray, Alexa647-labelled CAII (AID 1122); conditions: CAII-A647 binding fluorescence, higher = more signal
# [5] = COS7 lysate on small-molecule microarray, probe aHis, 635 nm (AID 1123); conditions: COS7 cell lysate, fluorescence, higher = more signal;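 further: z-score combines 667nm fluorescence intensity with signal-to-noise per printed compound spot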
# [6] = compound binding in COS7 lysate, probe aLAP1, primary screen, cell lysate, small-molecule microarray (AID 1124); conditions: probe aLAP1, fluorescence, higher = more signal;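 further: lysate comes from COS7 cells expressing LAP1 and is applied at 0.3 µg/mL; score merges spot fluorescence near 667 nm with signal-to-noise over triplicate slides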
# Sam68 (KHDRBS1) = experiment: Sam68 small-molecule binders, primary screen, biochemical, small-molecule microarray, 635 nm fluorescence (AID 1125); conditions: small-molecule microarray binding, higher = more signal;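 further: score merges 667 nm channel intensity with signal to noise over triplicate slides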
# [7] = test system: Chordin-like protein 2 (CHRDL2); experiment: CHRDL2 small-molecule binders, primary screen, biochemical, small-molecule microarray, 635 nm fluorescence (AID 1126); conditions: small-molecule microarray binding, fluorescence 635 nm; higher = more signal;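 further: printed compound slides probed with Chrdl2 protein at 4 µg/mL for 1 h at 4 C; score merges 667 nm emission intensity with signal to noise over three replicate slides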
# [8] = target: Concanavalin-A (Canavalia ensiformis) (UniProt P02866); experiment: ConA small-molecule binders, primary screen, artefact control for SMM control protein annotation, biochemical, small-molecule microarray, Alexa647 label, 635 nm (AID 1127); conditions: ConA-A647 binding fluorescence, higher = more signal;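 further: z combines 667 nm emission intensity with signal-to-noise across three replicate slides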
# [9] = anti-His antibody binders, primary screen, artefact control for SMM control protein annotation, biochemical, small-molecule microarray, 635 nm fluorescence (AID 1128); conditions: anti-His Alexa647 antibody binding, higher = more signal;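 further: score merges feature fluorescence with signal-to-noise for each printed compound spot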
# [10] = test system: Human papillomavirus type 1a E7 protein (residues 1-88); experiment: HPV1a E7 small-molecule binders, primary screen, biochemical, small-molecule microarray, residues 1-88, 635 nm (AID 1129); conditions: small-molecule microarray binding, fluorescence 635 nm; higher = more signal
# [11] = target: Focal adhesion kinase 1 (Homo sapiens) (UniProt Q05397); experiment: small-molecule microarray binders of FAK, primary screen, biochemical, 635/667 nm fluorescence, BSA, DTT (AID 1130); conditions: PTK2 binding, 635 nm fluorescence, higher = more signal;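 further: composite of spot emission at 667 nm and signal to noise over triplicate slides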
# [12] = test system: Fibrinogen (Alexa647-labelled); experiment: fibrinogen binders on compound microarrays, profiling panel, artefact control for SMM control-protein annotation, biochemical, small-molecule microarray, 635/667 nm fluorescence (AID 1131); conditions: fibrinogen-A647 binding fluorescence, higher = more signal;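 further: z-score merges 667 nm fluorescence with per-spot signal-to-noise over triplicate slides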
# [13] = target: Follistatin (Homo sapiens) (UniProt P19883); experiment: follistatin binders on small-molecule microarrays, primary screen, biochemical, small-molecule microarray, 635/667 nm fluorescence (AID 1132); conditions: FST binding, 635 nm fluorescence, higher = more signal
# [14] = target: Fibroblast growth factor 2 (Homo sapiens) (UniProt P09038); experiment: FGF2 binders on small-molecule microarrays, primary screen, biochemical, small-molecule microarray, 635/667 nm fluorescence (AID 1133); conditions: small-molecule microarray binding, FGF2, fluorescence 635/667; higher = more signal
# [15] = mitochondrial membrane potential change in A549 cells, profiling panel, cell-based, JC-1 fluorescence, basal, 24 h, 100 nL (AID 1138); conditions: higher = more signal;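 further: A549 lung adenocarcinoma cells under basal conditions with no added stimulus; test concentration not given here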
# Lefty1 = Lefty1 binders on small-molecule microarrays, primary screen, biochemical, small-molecule microarray, 635/667 nm fluorescence (AID 1139); conditions: small-molecule microarray binding, fluorescence 635/667; higher = more signal
# [16] = test system: wheat germ agglutinin (Triticum aestivum), Alexa647-labelled; experiment: wheat germ agglutinin binders on compound microarrays, profiling panel, artefact control for SMM control-protein annotation, biochemical, small-molecule microarray, 635/667 nm fluorescence (AID 1140); conditions: WGA-A647 binding, 635 nm fluorescence, higher = more signal;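 further: score merges 667 nm feature emission with signal to noise over triplicate slides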
# [17] = target: Luciferin 4-monooxygenase (Photinus pyralis) (UniProt P08659); experiment: firefly luciferase enzyme inhibitors, primary screen, biochemical, luminescence, purified enzyme, 2006 set (AID 1141); conditions: SteadyGlo luminescence, 30 min, higher = more signal, called active from +8 up or from −8 down;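 further: cell-free assay with purified firefly luciferase at 100 ng per well in PBS; test concentration not given here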
# Chain of Luciferin 4-monooxygenase (Photinus pyralis) (P08659 whole entry, looked up): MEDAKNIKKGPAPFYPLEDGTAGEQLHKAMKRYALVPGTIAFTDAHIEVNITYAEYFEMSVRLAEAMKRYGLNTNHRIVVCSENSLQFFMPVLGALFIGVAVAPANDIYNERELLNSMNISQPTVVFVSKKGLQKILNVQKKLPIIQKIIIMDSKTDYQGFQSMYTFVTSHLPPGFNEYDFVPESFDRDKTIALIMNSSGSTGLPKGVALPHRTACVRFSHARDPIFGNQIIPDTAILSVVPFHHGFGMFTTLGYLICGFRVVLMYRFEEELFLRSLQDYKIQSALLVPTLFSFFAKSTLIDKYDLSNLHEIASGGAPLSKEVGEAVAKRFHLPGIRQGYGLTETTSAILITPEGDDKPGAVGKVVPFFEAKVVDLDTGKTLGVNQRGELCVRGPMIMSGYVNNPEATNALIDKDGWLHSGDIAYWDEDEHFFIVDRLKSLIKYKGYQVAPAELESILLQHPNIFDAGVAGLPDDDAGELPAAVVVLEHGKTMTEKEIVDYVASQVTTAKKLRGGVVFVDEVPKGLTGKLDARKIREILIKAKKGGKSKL
# Chain of Focal adhesion kinase 1 (Homo sapiens) (Q05397 whole entry, looked up): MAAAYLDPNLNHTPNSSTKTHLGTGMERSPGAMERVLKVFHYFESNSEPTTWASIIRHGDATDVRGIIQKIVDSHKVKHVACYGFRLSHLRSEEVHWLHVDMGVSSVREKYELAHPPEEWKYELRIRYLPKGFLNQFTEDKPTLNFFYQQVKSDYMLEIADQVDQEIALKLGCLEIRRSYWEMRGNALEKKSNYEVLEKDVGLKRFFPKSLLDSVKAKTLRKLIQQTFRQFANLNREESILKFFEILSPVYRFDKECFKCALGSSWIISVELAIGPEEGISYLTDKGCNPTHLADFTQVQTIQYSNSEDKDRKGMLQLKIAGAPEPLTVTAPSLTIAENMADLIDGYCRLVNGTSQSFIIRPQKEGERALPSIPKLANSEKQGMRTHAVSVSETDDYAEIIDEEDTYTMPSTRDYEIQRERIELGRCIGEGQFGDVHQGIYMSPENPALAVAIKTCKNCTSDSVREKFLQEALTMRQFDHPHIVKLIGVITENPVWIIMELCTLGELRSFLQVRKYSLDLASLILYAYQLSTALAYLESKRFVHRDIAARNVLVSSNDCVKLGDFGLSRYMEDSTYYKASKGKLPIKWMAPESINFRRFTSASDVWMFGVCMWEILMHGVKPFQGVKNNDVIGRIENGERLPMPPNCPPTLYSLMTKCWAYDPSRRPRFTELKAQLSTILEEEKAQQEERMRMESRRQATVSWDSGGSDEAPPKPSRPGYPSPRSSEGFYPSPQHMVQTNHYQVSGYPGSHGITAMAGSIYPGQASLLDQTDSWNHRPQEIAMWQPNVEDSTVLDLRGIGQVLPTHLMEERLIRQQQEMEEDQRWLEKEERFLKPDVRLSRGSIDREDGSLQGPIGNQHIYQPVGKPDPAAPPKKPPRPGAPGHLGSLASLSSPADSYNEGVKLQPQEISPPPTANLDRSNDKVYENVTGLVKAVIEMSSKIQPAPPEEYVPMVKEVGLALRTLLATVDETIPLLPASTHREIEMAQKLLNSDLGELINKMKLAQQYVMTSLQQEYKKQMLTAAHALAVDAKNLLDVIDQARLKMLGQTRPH
# Chain of Concanavalin-A (Canavalia ensiformis) (P02866 whole entry, looked up): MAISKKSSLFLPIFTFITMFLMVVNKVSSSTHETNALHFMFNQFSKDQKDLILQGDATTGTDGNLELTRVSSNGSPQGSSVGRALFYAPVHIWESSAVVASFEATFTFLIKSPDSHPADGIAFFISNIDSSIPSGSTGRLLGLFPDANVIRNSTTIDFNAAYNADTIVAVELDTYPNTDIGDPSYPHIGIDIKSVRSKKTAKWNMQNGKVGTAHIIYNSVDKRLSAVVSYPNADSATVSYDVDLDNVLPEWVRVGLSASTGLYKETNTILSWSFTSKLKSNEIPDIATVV
# Chain of Fibroblast growth factor 2 (Homo sapiens) (P09038 whole entry, looked up): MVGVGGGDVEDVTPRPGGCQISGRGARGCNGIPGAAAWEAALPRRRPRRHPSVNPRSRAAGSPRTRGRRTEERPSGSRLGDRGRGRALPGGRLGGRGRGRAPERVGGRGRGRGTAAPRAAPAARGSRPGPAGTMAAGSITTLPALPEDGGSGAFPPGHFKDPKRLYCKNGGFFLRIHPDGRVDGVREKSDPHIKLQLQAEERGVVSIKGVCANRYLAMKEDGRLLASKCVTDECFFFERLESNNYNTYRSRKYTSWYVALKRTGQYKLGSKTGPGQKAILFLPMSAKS
# Chain of Follistatin (Homo sapiens) (P19883 whole entry, looked up): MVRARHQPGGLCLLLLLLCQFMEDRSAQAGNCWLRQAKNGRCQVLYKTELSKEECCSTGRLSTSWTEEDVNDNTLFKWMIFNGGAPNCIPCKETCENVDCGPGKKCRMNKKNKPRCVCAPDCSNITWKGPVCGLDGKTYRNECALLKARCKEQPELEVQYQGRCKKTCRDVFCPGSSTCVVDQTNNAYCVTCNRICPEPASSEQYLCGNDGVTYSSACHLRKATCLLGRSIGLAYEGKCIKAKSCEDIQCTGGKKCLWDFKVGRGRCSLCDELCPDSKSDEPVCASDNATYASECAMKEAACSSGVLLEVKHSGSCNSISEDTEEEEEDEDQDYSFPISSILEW
# Chain of Albumin (Bos taurus) (P02769 whole entry, looked up): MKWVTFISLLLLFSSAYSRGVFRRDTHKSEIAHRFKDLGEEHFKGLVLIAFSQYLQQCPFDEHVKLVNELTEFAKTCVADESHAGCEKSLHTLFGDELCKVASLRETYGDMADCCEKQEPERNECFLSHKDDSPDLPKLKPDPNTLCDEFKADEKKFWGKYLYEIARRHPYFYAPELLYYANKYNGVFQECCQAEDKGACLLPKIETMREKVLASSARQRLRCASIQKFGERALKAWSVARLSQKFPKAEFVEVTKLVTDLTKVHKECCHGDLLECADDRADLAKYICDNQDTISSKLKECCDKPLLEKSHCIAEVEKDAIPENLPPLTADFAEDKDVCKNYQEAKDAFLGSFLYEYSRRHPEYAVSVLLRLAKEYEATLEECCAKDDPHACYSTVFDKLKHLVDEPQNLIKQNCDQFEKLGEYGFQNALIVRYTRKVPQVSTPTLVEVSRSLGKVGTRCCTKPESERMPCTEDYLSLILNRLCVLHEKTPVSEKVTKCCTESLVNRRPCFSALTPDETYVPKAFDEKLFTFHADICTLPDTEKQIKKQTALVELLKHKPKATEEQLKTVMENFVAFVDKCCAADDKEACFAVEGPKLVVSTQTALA
SMILES,composite z-score (Albumin (Bos taurus)),composite Z-score [1],composite z-score [2],composite z-score [3],composite z-score [4],composite z-score [5],composite z-score [6],composite z-score (Sam68 (KHDRBS1)),composite z-score [7],composite z-score [8],composite z-score [9],composite z-score [10],composite z-score [11],composite z-score [12],composite z-score [13],composite z-score [14],z-score [15],composite z-score (Lefty1),composite z-score [16],z-score [17]
COc1ccc(C(=O)Nc2ccc(CN3C(=O)[C@]4(O[C@H](CCO)[C@@H]([Si](C)(C)c5ccc(OC)cc5)[C@@H]4C)c4ccccc43)cc2)cc1,0.357,0.377 (inactive),0.149,-0.0891,0.283,0.417,-0.337,1.22,0.531,1.09,0.215,1.06,0.246,0.599,0.995,0.894,-1.41,1.36,0.526,0.362 (inactive)
C[N+](C)(C)CCCCNC(=O)[C@@H]1C[C@@H]2C(=O)N[C@@H](Cc3ccccc3)C(=O)N2[C@@H]1c1cccc(OCCO)c1,-0.634,0.668 (inactive),-0.217,-0.199,0.66,0.959,-0.15,-0.174,1.04,-0.504,3.38,-0.636,-0.449,-1.23,1.32,1.55,1.21,0.245,-1.02,-1.75 (inactive)
[N-]=[N+]=NCc1ccccc1[C@@H]1OC(c2ccc(OCCCO)cc2)=N[C@]1(Cc1ccccc1)C(N)=O,0.979,-0.791 (inactive),0.526,0.0646,0.783,1.79,0.222,1.3,-0.692,1.16,0.888,1.25,1.22,1.06,1.28,0.0766,0.199,0.186,1.06,-0.0322 (inactive)
COc1cc(COC(C)=O)ccc1OC(C)=O,-0.0355,-0.254 (inactive),0.397,-0.0304,-0.171,0.279,-0.184,0.624,0.558,0.733,-0.0364,0.262,0.661,0.0038,0.512,0.102,1.47,0.45,-0.155,-1.52 (inactive)
CC1CC/C=C\[C@H]2OC34C=CCN(C(C)(C)C)C(=O)[C@H]3N(C(C)CO)C(=O)[C@@H]4C2C(=O)O1 (stereo not given in full),-0.92,-0.0245 (inactive),-0.122,-0.13,0.4,-0.187,0.199,-1.47,-0.454,-2.17,-1.63,-2.07,-0.9,-2.02,-0.397,-0.121,0.348,-0.248,-1.61,-0.694 (inactive)
CCCC[C@H]1OB(O)C[C@H]2C1=C(COC)Cn1c(=O)n(-c3ccccc3)c(=O)n12,0.0697,-0.166 (inactive),-0.0903,-0.172,-0.185,0.56,0.0521,0.439,0.432,-0.317,-0.152,0.169,-0.0429,0.4,0.464,-1.06,-0.514,0.63,0.435,0.382 (inactive)
Cc1ccc([C@@H]2C[C@@H](Sc3ccccc3)[C@H](C(=O)O)CN2S(=O)(=O)c2ccc(C)cc2)cc1,0.26,-0.571 (inactive),0.171,0.0019,0.726,2.89,0.986,1.29,-0.144,1.03,1.98,1.26,0.373,0.956,0.868,0.507,-1.42,0.589,1.14,1.88 (inactive)
COCCOC(=O)N1C(=O)[C@@]2(c3ccccc31)[C@H](c1ccc(O)cc1)N1[C@H](c3ccccc3)[C@H](c3ccccc3)OC(=O)[C@H]1[C@@H]2C(=O)Nc1nc2ccccc2s1,0.827,-0.434 (inactive),0.351,-0.0956,0.498,1.98,0.384,1.3,-0.172,1.2,1.97,1.17,0.475,0.961,0.695,0.408,-2.42,0.259,1.14,-1.32 (inactive)
COC(=O)[C@H](Cc1ccccc1)N[C@@H](/C=C/C1CC1)[C@H](O)Cc1ccccc1,0.0881,-0.16 (inactive),-0.246,-0.244,0.209,-0.255,0.0885,-0.0844,-0.0635,0.65,-0.477,-0.236,-0.415,0.475,-0.405,-0.489,-0.349,-0.21,0.319,0.702 (inactive)
O=C1NC(=O)C2C1C=CC(C(O)c1cc(C(F)(F)F)cc(C(F)(F)F)c1)N2Nc1ccccn1 (stereo not given),0.0063,0.416 (inactive),-0.0972,-0.0486,0.673,2.15,0.536,0.079,0.673,0.297,0.191,0.289,0.187,0.604,0.89,0.047,0.456,0.187,0.574,0.0198 (inactive)
NC(=O)NCC#Cc1ccc2c(c1)[C@]1(C(=O)N2)[C@H](C(N)=O)[C@H]2C(=O)O[C@H](c3ccccc3)[C@H](c3ccccc3)N2[C@@H]1c1ccc(O)cc1,-0.0636,1.42 (inactive),0.286,0.668,0.688,3.15,0.505,0.652,-0.034,-0.279,-0.407,-0.655,-0.209,0.513,0.336,0.383,-1.27,-1.01,0.623,-0.192 (inactive)
